Only some compounds are listed: those with a hit (about 2.2% of all), similar ones and a draw of the others.
LGR2 inh: inhibitors of bursicon-induced LGR2 CRE-luciferase signal, primary screen, cell-based, HEK293, CRE-luciferase reporter, bursicon stimulation. AID 720647, 2013. inhibition, % at 9.99 µM. 380,000 compounds, 0.35% hits. bursicon-stimulated, 4 h. Drosophila bursicon receptor LGR2 (rickets);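 active = drop in luminescence signal, shown as inhibition above about 50% in the replicate tests, limit read from the data, passing the limit was not always enough; inconclusive = probably only some replicates passing the limit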;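 also: agonist challenge used bursicon conditioned medium at about half maximal strength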
TRPM1 prom inh: inhibitors of MITF-dependent TRPM1 promoter reporter, primary screen, cell-based, SK-MEL-5, single point, luciferase; SK-MEL-5 TRPM1 promoter luciferase, 24 h; inhibition, % at 12.5 µM; 330,000 compounds, 0.83% hits; AID 488899, 2010;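 active = mean inhibition across replicates of 60% or more, whatever share of single replicates reaches that level; inconclusive = some that reach 60%, reason not given; inactive = mean inhibition across replicates below 60%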
EWS-Fli block: EWS/Fli-driven NR0B1 reporter inhibitors, primary screen, A673 cells, NR0B1 luciferase, luminescence, MLPCN library; viability-normalised; inhibition, % at 12.6 µM; 350,000 compounds, 0.67% hits; AID 651661, 2012;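 active = mean inhibition of at least 50% after viability correction, with every replicate also passing that limit; inconclusive = mean reaches 50% but only one of two replicates passes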;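 also: firefly luciferase signal divided by Alamar Blue viability fluorescence both relative to DMSO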
Shn3 3UTR inh: reduction of Shn3 3'UTR firefly luciferase signal, primary screen, Schnurri-3 inhibitor project, cell-based, Clone20 osteoblasts, set 2 | Clone20 osteoblast Shn3 3'UTR firefly luciferase, 24 h | inhibition, % at 12.5 µM | 360,000 compounds, 0.52% hits;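 active = mean inhibition of at least 75% with every replicate also reaching 75%; inconclusive = mean inhibition at least 75% but some replicate below; inactive = mean inhibition below 75%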;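 also: 0% = median of neutral control wells and 100% = pilot-screen positive control compound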
PAX8 reporter: inhibitors of PAX8-driven TPO luciferase reporter, primary screen, RMG-I cells, single concentration; SteadyGlo, 24 h; inhibition, % at 12.6 µM; 360,000 compounds, 1.2% hits;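 active = mean replicate inhibition at least 60% with every replicate also reaching 60%; inconclusive = only one of the two criteria is met; inactive = mean below 60% and not all replicates reaching 60%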;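 also: luciferase light reporting Pax8 driven TPO promoter activity; plate controls were median of neutral control wells for no effect and mitoxantrone controls for full effect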
EBV LMP1 NFkB: EBV LMP1-driven NF-kappaB luciferase reporter inhibitors, primary screen, cell-based, luminescence, single point | inhibition, % at 12.5 µM | 350,000 compounds, 0.69% hits | LMP1-induced NF-kappaB luciferase reporter cells; in the data active = inhibition above about 41%; inconclusive = no clear call, values can overlap the other calls;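 also: 0% = neutral control wells and 100% = reference inhibitor control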
Numbers without * were called inactive; ? = inconclusive; / = not tested or not shown; ! = not active in a repeat.

SMILES | LGR2 inh | TRPM1 prom inh | EWS-Fli block | Shn3 3UTR inh | PAX8 reporter | EBV LMP1 NFkB
CCOC(=O)Nc1ccc2c(c1)N(C(=O)CCN1CCOCC1)c1ccccc1S2=O (stereo unspecified) | / | 14.6 | / | -22.5 | 106.1* | 22.1
C[C@@H]1CN([C@@H](C)CO)C(=O)c2cc(NS(=O)(=O)c3ccc(Cl)cc3)ccc2O[C@@H](C)CCCCO[C@H]1CN(C)S(=O)(=O)c1ccc(Cl)cc1 | 8.3 | / | 1.3 | / | -4.1 | /
CC1=NOC(=O)/C1=C\c1ccc(-c2ccc(Cl)c(C(=O)O)c2)o1 | -23.2 | 3.1 | -0.9 | 2.5 | 7.6 | -9.4
COc1cccc2cc(C(=O)N3CC(C)OC(C)C3)c(=O)oc12 (stereo unspecified) | 0.3 | -3.4 | -26.2 | 16.3 | 22.3 | -0.2
CNC[C@H]1Oc2c(NC(=O)Nc3ccccc3)cccc2C(=O)N([C@H](C)CO)C[C@@H]1C | -7.7 | / | -2.5 | / | 72.7* | /
O=[N+]([O-])c1nn(-c2ccc3c(c2)OCCO3)n(O)c1=Nc1ccccc1 | 22.3 | 85.5* | 74.1* | 66.2 | 29.0 | 75.3*
COc1ccc(CNC(=O)C[C@H]2C=C[C@H](NC(=O)c3ccc4c(c3)OCO4)[C@H](CO)O2)cc1 | 14.2 | / | / | / | / | /
Cc1ccc(NS(=O)(=O)c2ccc(C(=O)NC3CCN(Cc4ccccc4)CC3)cc2)cc1 | 7.2 | 20.1 | 1.1 | 84.9* | 14.4 | 27.2
Cc1noc(C)c1NC(=O)N(C)C[C@H]1Oc2ccc(NS(=O)(=O)c3cccs3)cc2CC(=O)N([C@H](C)CO)C[C@@H]1C | -10.8 | / | 5.0 | / | -1.5 | /
CCN(CC)CCN1C(=O)c2cccc3cc(N)cc(c23)C1=O | -30.9 | 7.8 | 18.9 | -28.3 | -12.5 | -18.7
O=C(N[C@H]1CC[C@H](CC(=O)N2CCCCC2)O[C@@H]1CO)c1ccc2c(c1)OCO2 | 13.6 | / | -4.7 | / | 2.3 | /
OC[C@H]1[C@H](c2ccc(-c3ccccc3F)cc2)[C@H]2CN(Cc3ccncc3)CCCCN21 | -1.2 | / | 3.3 | / | -33.2 | /
C[C@@H]1CN([C@H](C)CO)C(=O)c2cc(NC(=O)Nc3ccc(F)cc3)ccc2O[C@@H](C)CCCCO[C@H]1CN(C)Cc1ccc(C(F)(F)F)cc1 | -13.4 | / | 69.9* | / | 106.6* | /
COc1ccc(S(=O)(=O)Nc2ccc3c(c2)C(=O)N([C@H](C)CO)C[C@@H](C)[C@H](CN(C)S(=O)(=O)c2c(C)noc2C)OCCCC[C@@H](C)O3)cc1 | 5.3 | / | 5.0 | / | 26.9 | /
C[C@@H]1CN([C@@H](C)CO)C(=O)c2cccc(NC(=O)Nc3ccc(C(F)(F)F)cc3)c2O[C@H]1CN(C)Cc1ccc2c(c1)OCO2 | / | / | 17.6 | / | / | /
CC1(C(=O)NCc2ccccc2)Cc2c(-c3cccc(C(N)=O)c3)ccnc2O1 (stereo unspecified) | -19.8 | / | 57.6* | 16.8 | 50.9 | /
O=C(C1CCCCC1)N1CC2(C1)[C@H](c1ccccc1)[C@@H](CO)N2Cc1ccccc1F | -23.2 | / | 1.3 | / | 3.4 | /
O=C1C(C2=NC(C(=O)O)C3C(=O)N(c4ccccc4)C(=O)C23)=C(O)c2ccccc21 (stereo unspecified) | / | -7.3 | / | 2.0 | 6.5 | 1.8
CCOC(=O)c1ccc(N=c2sc(C(=O)OC)cc(=O)n2Cc2ccco2)cc1 | 69.5* | 18.0 | 8.2 | 35.7 | 12.5 | -16.1
Cc1cccc(S(=O)(=O)N2CC[C@@H]3[C@H]2c2cc(C4=CCCCC4)ccc2N[C@@H]3CO)c1 | -19.5 | / | 7.5 | / | 90.7* | /
Cc1cc(=O)[nH]c(N/N=C/c2ccccc2Cl)n1 | 5.0 | -38.2 | -34.3 | -3.4 | -20.3 | -4.9
COc1cc(NC(=O)CN2C(=O)NC(C)(c3ccccc3)C2=O)c(C)cc1[N+](=O)[O-] (stereo unspecified) | / | 7.8 | / | 5.4 | / | -0.5
C[C@H]1CCCCO[C@H](CN(C)C(=O)NC2CCCCC2)[C@@H](C)CN([C@@H](C)CO)C(=O)c2cc(NC(=O)Nc3ccc(C(F)(F)F)cc3)ccc2O1 | -5.5 | / | 3.2 | / | 87.1* | /
O=C(O)/C=C/c1ccc([N+](=O)[O-])o1 | 4.6 | 6.1 | 5.0 | -15.0 | 30.8 | -3.9
CC(C)(C)C(=O)Nc1cc(S(=O)(=O)N2CCCCC2)ccc1N1CCCCC1 | 13.9 | 25.3 | 1.4 | 83.5* | 14.0 | -5.8
SMILES | LGR2 inh | TRPM1 prom inh | EWS-Fli block | Shn3 3UTR inh | PAX8 reporter | EBV LMP1 NFkB
COc1cccc(/C=N/NC(=O)CSCC(=O)Nc2ccccc2)c1O | 11.0 | 15.4 | 7.8 | ? | / | 46.6*
COc1ccc2c3c([nH]c2c1)[C@@H](CO)N(C(=O)NC1CCCC1)CC31CCN(C(=O)Nc2cccc(F)c2)CC1 | 2.8 | / | 15.9 | / | / | /
Cc1c(/C(O)=C2/C(=O)C(=O)N(CCN3CCOCC3)C2c2ccccn2)cnn1-c1ccccc1 (stereo unspecified) | 79.6* | 46.7 | 13.3 | 39.7 | 18.3 | 54.7*
COc1ccc(NC(=O)N2CCCCN3[C@H](C2)[C@@H](c2ccc(C#Cc4ccccc4)cc2)[C@@H]3CO)cc1 | / | / | -10.2 | / | 92.4* | /
CN(C)C(=O)c1ccc(-c2ccc(C3[C@H]4CNC[C@@H]3N4C(=O)NC3CCCCC3)cc2)cc1 (stereo partly specified) | 7.2 | / | / | / | / | /
COc1ccccc1-[n+]1c(C)cc(/C=C2\Sc3ccccc3N2C)cc1C | ? | 92.5* | 39.5 | 77.6 | 67.0* | 52.4*
N#Cc1cccc(-c2ccc(C3[C@H]4CNC[C@@H]3N4Cc3ccc4c(c3)OCO4)cc2)c1 (stereo partly specified) | 5.5 | / | -10.4 | / | -12.8 | /
Cc1ccc(NC(=O)c2nc[nH]c2C(=O)NCCCCCCNC(=O)c2[nH]cnc2C(=O)Nc2ccc(C)cc2)cc1 | 6.2 | 4.6 | 3.8 | 1.1 | 0.7 | -36.8
C[C@@H]1CN([C@H](C)CO)C(=O)c2cc(NC(=O)CCC(F)(F)F)ccc2O[C@@H](C)CCCCO[C@H]1CN(C)C(=O)C1CCCCC1 | 1.4 | / | 5.7 | / | / | /
CCN1/C(=C/c2ccc3cc(C)ccc3[n+]2CC)Sc2cc(C)c(C)cc21 | 13.7 | 69.0* | 72.7* | 35.5 | 87.7* | 10.6
O=C(CNc1cccc2ccccc12)N/N=C/c1ccc[nH]1 | 19.1 | -10.8 | 47.4 | -0.4 | 1.1 | -15.9

Screening results (PubChem BioAssay)
